The text below walks through data of PubChem BioAssay AID1463 (National Center for Advancing Translational Sciences (NCATS), 2008).

Several values for one entry are separate records, joined by “and”; a condition that tells them apart may be missing. Equal values may be shown once. About 2,600 (0.93%) of roughly 280,000 compounds were called active. Inconclusive results (about 8%) are left out. For the sample, actives were picked, then their nearest neighbours and some compounds at random. Values without a mark were called inactive. The call rests on the fitted dose curve; in most records, active means well fitted curve in the direction sought with a large enough effect; inconclusive means small, poorly fitted or top-dose-only effect; inactive means flat fitted curve, though single readings scatter.
On the % scale 0 is the no-effect control and ±100 the full control effect; potency means the concentration at half of the fitted maximal effect; tags describe the fitted curve by direction and shape or compound fluorescence and quenching.

The nature of this assay: Counterscreen qHTS for Inhibitors of Tau Fibril Formation, Fluorescence Polarization. Further: nearly all actives have a fitted effect of over 55% in size. As to conditions: tau K18 P301L (four-repeat tau fragment) Alexa594 fluorescence, heparin fibrillization; series mostly up to 57.7 µM; activity change, negative = decrease: at the top concentration. The source says:
NIH Molecular Libraries Probe Production Network [MLPCN]
NIH Chemical Genomics Center [NCGC]
Assay Provider: Carlo Ballatore, University of Pennsylvania
The microtubule-associated protein tau is an abundant protein in the axons of neurons that stabilizes microtubules. With its ability to modulate microtubule dynamics, tau contributes directly or indirectly, to key structural and regulatory cellular functions. Particularly important is the influence tau exerts on axonal transport, which allows signaling molecules, trophic factors and other essential cellular constituents to travel along the axons. Under pathological conditions, tau becomes sequestered into insoluble aggregates called neurofibrillary tangles. This phenomenon is believed to have pathological consequences by promoting axonal transport deficits that ultimately lead to synaptic dysfunction and neuronal loss. To identify inhibitors of tau aggregation, a heparin-induced tau fibril formation assay was used that employed a recombinantly expressed fragment of tau, K18 (Q242-E372), bearing a P301L mutation (Gustke et al. 1994; Hong et al. 1998). […] Total fluorescence (555 nm excitation and 632 nm emission) was measured to identify fluorescent or absorbent compounds at this wavelength. Such compounds may be artifacts that interfere with the Alexa 594 Tau fluorescence polarization assay.
Gustke, N., B. Trinczek, et al. (1994). "Domains of tau protein and interactions with microtubules." Biochemistry 33(32): 9511-22.
Hong, M., V. Zhukareva, et al. (1998).
Li, W. and V. M. Lee (2006). "Characterization of two VQIXXK motifs for tau fibrillization in vitro." Biochemistry 45(51): 15692-701.
von Bergen, M., S. Barghorn, et al. (2001). "Mutations of tau protein in frontotemporal dementia promote aggregation of paired helical filaments by enhancing local beta-structure." J Biol Chem 276(51): 48165-74.
NCGC Assay Protocol Summary:
For screening, 2 uL/well human K18 P301L (15 uM unlabeled and 0.24 uM Alexa 594-labeled tau final concentrations) in reagent buffer (100 mM sodium acetate pH 7) was dispensed into black solid 1536-well plates (Grenier) using a solenoid-based dispenser. Following transfer of 23 nL compound or DMSO vehicle by a pin tool, 2 uL/well heparin (20 uM final concentration) in reagent buffer was added and the plate centrifuged 15 s at 1000 RPM. Plates were incubated 6 hr at 37 C and then 1 uL/well ThT (30 uM final concentration) was added. After a 1 hr ambient incubation, the plates were read by an Envision (Perkin Elmer) to monitor Alexa 594 FP (555 nm excitation and 632 nm emission).
Keywords: NIH Roadmap, MLPCN, MLI, MLSMR, NCGC, qHTS, tau, tauopathies, Alzheimer's disease, fibril, neurodegeneration, aggregation
A general note: Counterscreens check selectivity or assay interference.
On to `O=C(NCc1ccccc1)c1cccc(NC(=O)N2CCSc3ncccc32)c1`, for which the “activity change, negative = decrease” value was -0.267%.

Turning to `CC[C@@H]1Cc2cc(O)ccc2C2=C1c1ccc(O)cc1C[C@H]2CC`, the Potency is 5.01 µM [quencher] (active) and 10 µM [quencher] (active).

Regarding `O=C(Cc1ccccc1)NCc1ccc(F)cc1`, the “activity change, negative = decrease” value was -0.209%.

Take `Cc1ccc(C(=O)NNC(=O)c2cc3cc4ccccc4nc3s2)cc1`: the “activity change, negative = decrease” value was -2.3%.

In the case of `O=C(N/N=C/c1c[nH]c2ccccc12)c1cc2ccccc2o1`, the “activity change, negative = decrease” value is -67.2%.

For `COc1ccc(-n2nnc(-c3nsc(NC(=O)c4ccc(C)c(C)c4)n3)c2C)cc1Cl`, the “activity change, negative = decrease” value is -6.33%.

Turning to `Cc1cccc(-n2ncc(C(=O)N3CCN(c4ccc(Cl)cc4)CC3)c2C2CCN(C(=O)OC(C)(C)C)CC2)c1`, the “activity change, negative = decrease” value is -17.5%.

`CC1CCN(S(=O)(=O)c2ccc3c(c2)N(CC(=O)NCCc2ccccc2)C(=O)CO3)CC1`: the “activity change, negative = decrease” value is -19.9%.

For `CCc1ccc(NC(=O)Cn2nc(C)c([N+](=O)[O-])c2C)cc1`, the “activity change, negative = decrease” value was -4.39%.

Turning to `CCOc1ccccc1C(=O)NC1(C(F)(F)F)NC(=O)N(CCc2ccc(OC)c(OC)c2)C1=O` (stereo not drawn), the “activity change, negative = decrease” value is -25.1%.

On to `COc1cccc(NC(=O)Nc2nnc(N3CCCCC3C)s2)c1` (stereo not drawn), for which the Potency was 12.6 µM [quencher] (active).

Regarding `COc1ccc2nc(Nc3nc(-c4cc5ccccc5oc4=O)cs3)sc2c1`, the “activity change, negative = decrease” value was -9.89%.

Regarding `COCCNC(=O)c1ccccc1NS(=O)(=O)c1ccc(C)c([N+](=O)[O-])c1`, the “activity change, negative = decrease” value is 8.38%.

Regarding `Cc1ccccc1C(=O)Nc1nnc(S(=O)(=O)N(C)c2ccc(Cl)cc2)s1`, the “activity change, negative = decrease” value is -20%.

For `COc1ccc2[nH]cc(CCNc3ncnc4ccc(-c5ccccc5CN(C)C)cc34)c2c1`, the “activity change, negative = decrease” value is -18.8%.

With `CCOC(=O)c1c(NC(=O)C(C)Sc2c[nH]c3ccccc23)sc2c1CCC2` (stereo not drawn), the Potency is 7.94 µM [quencher] (active).

In the case of `COc1cccc(Nc2nnc(SCC(=O)N3CC(C)OC(C)C3)s2)c1` (stereo not drawn), the “activity change, negative = decrease” value is -7.2%.

As to `Cc1ccc(NC(=O)NC(C)c2c(-n3cccc3)sc(C)c2C)c(C)c1` (stereo not drawn), the “activity change, negative = decrease” value was -9.91%.

Regarding `O=c1c(-c2ccccc2)coc2cc(O)ccc12`, the “activity change, negative = decrease” value is -0.968%.

With `CCCCCCC(=O)Nc1nc(C)c(-c2csc(Nc3cccc(OC)c3)n2)s1`, the Potency is 8.91 µM [quencher] (active).

As for `Cc1cc(OCC(=O)NCC2(N(C)C)CCCCC2)cc(C)c1Cl`, the “activity change, negative = decrease” value is -4.83%.

Regarding `Cc1cc(Nc2cccc(C(F)(F)F)c2)nc2ccc(NC(=O)c3ccc(=O)[nH]c3)cc12`, the Potency was 3.55 µM [quencher] (active).

Regarding `COCCNc1ccnc(-c2cccc(NS(C)(=O)=O)c2)n1`, the “activity change, negative = decrease” value is -11.8%.

On to `CCOc1ccc(-n2c(C)nc3c(cnn3-c3ccc(C)cc3)c2=O)cc1`, for which the “activity change, negative = decrease” value was -2.79%.

Turning to `O=C(NCC(c1ccc2c(c1)OCO2)N1CCN(c2ccccc2)CC1)C(=O)Nc1ccccc1F` (stereo not drawn), the “activity change, negative = decrease” value was -27.4%.

As to `COc1ccc(-c2cc(-c3ccc(N)cc3)nc(N)c2C#N)cc1OC`, the Potency was 28.2 µM [quencher] (active).

In the case of `COc1cccc(-c2nc(Nc3ccncc3)c3ccccc3n2)c1`, the Potency was 10 µM [quencher] (active).

Take `O=[N+]([O-])c1cc(Br)c(O)c(/C=N/Nc2nc3ccccc3s2)c1`: the Potency was 7.94 µM [quencher] (active).

Take `CCOc1ccccc1Oc1cn[nH]c1-c1ccc(OC)cc1O`: the Potency was 12.6 µM [quencher] (active).

On to `NS(=O)(=O)c1ccc(NC(=S)NC(=O)c2cccc(Br)c2)cc1`, for which the “activity change, negative = decrease” value was -6.18%.

In the case of `CN(c1ccccc1)c1nc(N)c([N+](=O)[O-])c(NCc2ccco2)n1`, the “activity change, negative = decrease” value was -11.3%.

As for `Cc1cccc(-n2ccnc2SCC(=O)Nc2cc(C(F)(F)F)ccc2Cl)c1`, the “activity change, negative = decrease” value is -11.6%.

On to `Cc1ccc(NC(=O)c2cc(-c3ccc(C)o3)nc3ccccc23)nc1`, for which the “activity change, negative = decrease” value was -11.4%.

Turning to `Cc1cc(C)cc(NC(=S)NCc2ccc(F)cc2)c1`, the “activity change, negative = decrease” value is -2.29%.

`O=C(CCN1c2ccccc2Sc2ccccc21)Nc1ccccc1`: the Potency is 11.2 µM [quencher] (active).

For `COc1ccc(OC)c(CCNC(=O)CCCn2c(=O)c3cccn3c3cccnc32)c1`, the “activity change, negative = decrease” value is -11.3%.

For the compound `CCN(CC)c1ccc(NC(=O)CN2C(=O)c3cccnc3Oc3ccc(Cl)cc32)c(C)c1`, the “activity change, negative = decrease” value is -14%.

`COc1ccc(OC)c(NC(=O)CN2CCCN(Cc3cc(C)ccc3C)S2(=O)=O)c1`: the “activity change, negative = decrease” value is -18.6%.

As to `Cc1ccc(C2CCN(C(=O)c3cnn(-c4ccccc4Cl)c3C3CCN(C(=O)OC(C)(C)C)CC3)C2)cc1` (stereo not drawn), the “activity change, negative = decrease” value was -10.5%.

Regarding `Clc1ccc(Nc2ncnc3c2nnn3Cc2ccccc2)cc1`, the “activity change, negative = decrease” value was -14%.

Consider `Cc1nn(Cc2ccc(F)cc2)c(C)c1NC(=O)c1cc(CC(C)C)on1`, for which the “activity change, negative = decrease” value was -6.55%.

As to `Cc1ccc(Oc2c(C(F)(F)F)oc3c(CN4CCCCC4)c(O)ccc3c2=O)cc1`, the “activity change, negative = decrease” value was 2.89%.

For the compound `CCN1CCN(CCCNC(=O)c2cnn(-c3ccc(C)cc3C)c2C2CCN(C(=O)OC(C)(C)C)CC2)CC1`, the “activity change, negative = decrease” value was -19.1%.

In the case of `COc1ccc(S(=O)(=O)c2c(Nc3ccc(C)cc3)sc(C(=O)c3ccc(C)cc3)c2N)cc1`, the “activity change, negative = decrease” value was -14.6%.

Take `CCCn1c2ccccc2c2cnn(CC(=O)N(CC)c3cc(C)ccc3C)c(=O)c21`: the “activity change, negative = decrease” value was -14.2%.

Regarding `CCc1ccccc1NC(=O)c1sc2nc3c(cc2c1N)CN(Cc1ccccc1)CC3`, the “activity change, negative = decrease” value was -23%.

With `Cc1cc(C)c(/C=C/c2onc(C)c2S(=O)(=O)N2CCC(C(=O)Nc3ccc(Cl)cc3C)CC2)c(C)c1`, the “activity change, negative = decrease” value is -5.75%.

`Cc1nc2ccn(Cc3cccs3)c(=O)c2cc1C(=O)NCc1ccc(Cl)cc1`: the “activity change, negative = decrease” value is -12.3%.
